GC-A act – GC-A (human) enzyme activation. P16066. HEK293 GC-A cells, cGMP TR-FRET, EC30 ANP; 0% at EC30 ANP, 100% saturating ANP. activation, % at 10 µM. 0.14% of 370,000 active. AID 1671463; in the data active means activation above about 40%
ADAM10 inh – inhibitors of human ADAM10; recombinant ADAM10, EDANS/DABCYL FRET peptide cleavage, 3 h; inhibition, % at 7 µM; 0.62% of 370,000 active; AID 720582;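 active means inhibition above a per-campaign cutoff equal to the mean of compounds falling between control-based bounds plus 3 SD, cut at about 20% in these data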;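 further: 0% = DMSO wells while the 100% control is not disclosed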
NPR2 activator – GC-B (human) receptor activation. HEK293-GC-B cells, CNP EC30, cGMP TR-FRET; 0% at EC30 CNP, 100% saturating CNP. P20594. activation, % at 10 µM. 0.11% of 370,000 active;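 active means activation at 10 µM reaching about 35% in either raw or pattern-adjusted values, limit read from the data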
Target sequence (P20594 whole entry, looked up): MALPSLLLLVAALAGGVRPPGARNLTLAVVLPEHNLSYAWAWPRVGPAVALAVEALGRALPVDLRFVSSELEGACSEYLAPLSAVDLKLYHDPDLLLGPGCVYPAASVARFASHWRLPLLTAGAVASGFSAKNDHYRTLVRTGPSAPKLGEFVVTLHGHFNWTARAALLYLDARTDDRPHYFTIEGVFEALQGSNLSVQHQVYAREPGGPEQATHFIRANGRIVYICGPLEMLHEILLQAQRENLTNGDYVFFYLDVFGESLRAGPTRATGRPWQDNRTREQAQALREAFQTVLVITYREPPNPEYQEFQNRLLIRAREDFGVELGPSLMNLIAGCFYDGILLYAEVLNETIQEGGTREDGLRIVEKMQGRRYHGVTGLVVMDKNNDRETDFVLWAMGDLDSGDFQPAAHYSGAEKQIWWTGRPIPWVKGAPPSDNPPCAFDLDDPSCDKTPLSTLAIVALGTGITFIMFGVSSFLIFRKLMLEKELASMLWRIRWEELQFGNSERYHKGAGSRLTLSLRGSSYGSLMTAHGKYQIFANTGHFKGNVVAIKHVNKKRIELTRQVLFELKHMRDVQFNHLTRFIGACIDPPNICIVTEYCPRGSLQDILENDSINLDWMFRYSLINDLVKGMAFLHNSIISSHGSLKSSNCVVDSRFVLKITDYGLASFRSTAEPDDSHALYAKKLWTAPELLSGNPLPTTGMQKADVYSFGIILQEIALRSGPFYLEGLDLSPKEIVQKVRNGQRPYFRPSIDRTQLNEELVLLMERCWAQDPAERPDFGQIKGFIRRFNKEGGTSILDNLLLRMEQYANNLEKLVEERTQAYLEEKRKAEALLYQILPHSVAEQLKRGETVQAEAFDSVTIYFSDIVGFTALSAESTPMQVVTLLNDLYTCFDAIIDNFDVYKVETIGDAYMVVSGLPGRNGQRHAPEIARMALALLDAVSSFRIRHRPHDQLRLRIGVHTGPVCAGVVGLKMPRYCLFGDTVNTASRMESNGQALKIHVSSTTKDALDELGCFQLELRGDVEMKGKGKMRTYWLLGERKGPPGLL
FAS-TE inh – blocks the thioesterase domain of human fatty acid synthase. recombinant FAS-TE, OMFH fluorogenic substrate, fluorescence endpoint. inhibition, % at 15 µM. 0.67% of 360,000 active. AID 602261;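 active means compounds whose normalised, plate-corrected inhibition of enzyme fluorescence in the single-dose primary screen is 50% or more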;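 further: 0% = DMSO with enzyme and 100% = substrate without enzyme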
ADAM17 inh – inhibits human ADAM17 | P78536 | 0.83% of 370,000 active | inhibition, % at 6.95 µM | AID 720648 | recombinant ADAM17, EDANS/DABCYL FRET peptide cleavage;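 active means inhibition above the mean of compounds lying between control limits plus 3 SD, set per campaign, cut at about 8.5% in these data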;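 further: 0% = DMSO-only wells as the low control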
ADAM10 confirm – confirmation of inhibitors of human ADAM10 | inhibition, % at 6.95 µM | AID 743208 | shares compounds with ADAM10 inh | ADAM10 QFRET peptide cleavage, EDANS fluorescence | 1% of 2,100 active;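 active means inhibition above about 20% chosen separately for each screening run, limit read from the data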;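 further: 0% = DMSO wells and 100% = marimastat wells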
ADAM17 ctr – inhibits human ADAM17 in ADAM10 exosite counter-screen | inhibition, % at 6.95 µM | ADAM17 QFRET peptide cleavage, EDANS fluorescence | shares compounds with ADAM10 inh | 0.5% of 2,100 active;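 active means mean triplicate inhibition above the solvent-only control wells' mean plus 3 SD, cut at about 12% in these data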;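 further: 0% = DMSO wells and 100% = marimastat wells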
ADAM10 counter – counter-screen for ADAM17 exosite inhibitors: inhibitors of human ADAM10 | shares compounds with ADAM17 inh | recombinant ADAM10, EDANS/DABCYL FRET peptide cleavage, 3 h | inhibition, % at 6.95 µM | 47% of 2,900 active | AID 743256;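 active means mean inhibition over the triplicate runs exceeds the activity threshold set in the earlier primary screen, cut at about 20% in these data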;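 further: 0% = DMSO wells and 100% = marimastat wells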
ADAM17 confirm – human ADAM17 inhibition, confirmation | 65% of 2,900 active | shares compounds with ADAM17 inh | inhibition, % at 6.95 µM | recombinant ADAM17, EDANS/DABCYL QFRET peptide cleavage | AID 743257;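 active means mean inhibition across replicates above the hit cutoff set in the primary screen, cut at about 8.5% in these data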;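 further: 0% = DMSO wells and 100% = marimastat wells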
Active calls of the source: *; · = not tested or not shown. Only some compounds are listed: those with a hit (about 2% of all), similar ones and a draw of the others.

SMILES	GC-A act	ADAM10 inh	NPR2 activator	FAS-TE inh	ADAM17 inh	ADAM10 confirm	ADAM17 ctr	ADAM10 counter	ADAM17 confirm
C=C(C)[C@H]1CC=C(C(=O)O)CC1	3	·	1	·	·	·	·	·	·
O=[N+]([O-])c1cccc(C=NN=C2c3ccccc3-c3ccccc32)c1	-6	0	1	28	-3	·	·	·	·
CCOc1cc(/C=C2\C(=O)ON=C2c2ccccc2)ccc1OC	29	5	10	-6	-1	·	·	·	·
Cc1[nH]cnc1/C=N\NC(=O)c1cccc(S(=O)(=O)N(C)C)c1	1	-6	10	·	2	·	·	·	·
COC(=O)CNC(=O)COC(=O)c1ccc(OC)c([N+](=O)[O-])c1	-2	1	0	-3	-2	·	·	·	·
c1ccc(CN2CCC(Nc3nc(-c4ccccc4)nc4ccccc34)CC2)cc1	-4	21*	-10	27	8.9*	8	3	22*	15*
CCO[C@H]1OC(C(=O)N2CCN(Cc3ccc4c(c3)OCO4)CC2)=C[C@@H](c2ccc(Br)cc2)[C@@H]1CCCO	-4	25*	-4	10	9.2*	0	0	13	7
C=CCC[C@H](Cc1ccc(F)cc1)C(=O)OC[C@@H](Cc1c[nH]c2ccccc12)NC(=O)[C@H](CC=C)CC(=O)N(CCO)Cc1ccccc1	-8	43*	-10	20	25*	11	3	61*	35*
CCCN1C(=O)c2[nH]nc(-c3cc(Cl)c(C)cc3O)c2C1c1ccc(O)c(OC)c1 (centres undefined)	-36	21*	-15	-148	12*	4	0	34*	19*
Cc1ccc(NC(=O)CCC(=O)N/N=C/c2cc([N+](=O)[O-])ccc2O)cc1	3	1	-9	32	0	·	·	·	·
CC(C)(C)OC(=O)[C@H](Cc1ccccc1)NC(=O)c1nc[nH]c1C(=O)NCC(=O)OCc1ccccc1	2	30*	6	35	11*	8	3	44*	20*
Cc1csc(SCC(=O)Nc2nc(-c3ccccc3)cs2)n1	2	22*	0	18	12*	0	1	19	14*
CCC(C(=O)OCC(=O)Nc1ccc(SC(F)F)cc1)c1ccccc1 (centres undefined)	6	29*	-4	50	12*	5	3	43*	23*
CCc1ccc(NC(=O)C(C)OC(=O)c2ccc(NS(=O)(=O)c3ccc(C)c([N+](=O)[O-])c3)cc2)cc1 (centres undefined)	4	29*	-3	35	12*	5	1	27*	17*
C[C@@H]1CN([C@H](C)CO)C(=O)c2cc(NC(=O)Nc3ccc(C(F)(F)F)cc3)ccc2O[C@H]1CN(C)S(=O)(=O)c1ccccc1	2	28*	2	22	11*	6	3	28*	16*
C[C@H](CO)N1C[C@H](C)[C@H](CN(C)Cc2ccccc2)Oc2c(NC(=O)Nc3ccc(F)cc3)cccc2C1=O	0	12	0	-2	3	·	·	·	·
COc1ccc(S[C@]2(C(=O)N3CCN(c4ncccn4)CC3)CC(=O)N(c3ccc4ccccc4c3)[C@@H]2c2ccc(OC)cc2)cc1	-2	-4	-1	·	0	·	·	·	·
O=C(Cn1cnc2ccccc2c1=O)Nc1ccc2c(c1)OCO2	2	-8	-2	-13	-1	·	·	·	·
CC(C)(C)c1ccc(OCCC(=O)Nc2cccc(S(=O)(=O)N3CCOCC3)c2)cc1	-4	32*	3	49	15*	5	4	32*	19*
COc1cc([N+](=O)[O-])ccc1NC(=O)CCCOc1cccc(C)c1C	-5	22*	-6	31	12*	3	1	17	10*
Cc1ccc(S(=O)(=O)N(C)C[C@H]2Oc3cc(Br)ccc3S(=O)(=O)N([C@H](C)CO)C[C@H]2C)cc1	-9	31*	-2	26	17*	1	0	12	7
CCOC(=O)[C@]12CCCC=C1N(Cc1cccc3ccccc13)C(=O)[C@H](CC(=O)NCc1cccs1)C2	2	27*	3	17	10*	4	2	26*	16*
CC(NCc1ccco1)C(=O)N1CCN(Cc2ccccc2F)CC1 (centres undefined)	4	-11	-2	·	0	·	·	·	·
Cc1ccc(C)c(N2CCN(S(=O)(=O)c3ccc4c(c3)NC(=O)CS4)CC2)c1	-15	20*	-5	19	12*	8	2	34*	18*
COc1ccc(CNC(=O)CN(Cc2ccccc2)S(=O)(=O)c2ccc(Cl)cc2)cc1	-3	29*	-1	22	21*	4	1	13	10*
SMILES	GC-A act	ADAM10 inh	NPR2 activator	FAS-TE inh	ADAM17 inh	ADAM10 confirm	ADAM17 ctr	ADAM10 counter	ADAM17 confirm
O=C(CNC(=O)c1[nH]cnc1C(=O)N[C@@H](Cc1ccccc1)C(=O)OCc1ccccc1)OCc1ccccc1	2	22*	9	26	8.8*	8	3	25*	15*
CCCC[C@H]1C2CC(OC(=O)Nc3cccc(C(F)(F)F)c3)C(C2)[C@H]2CCCCN21 (some centres undefined)	-7	1	7	·	0	·	·	·	·
COC(=O)c1cc(NS(=O)(=O)c2ccc(N3CCC(C)CC3)c([N+](=O)[O-])c2)cc(C(=O)OC)c1	-2	28*	0	36	13*	5	3	26*	17*
CCn1c(SCC(=O)N/N=C/c2cccc(Oc3ccccc3)c2)nnc1-c1ccccc1	-3	5	1	·	-2	·	·	·	·
O=C(Nn1c(-c2ccncc2)nc2ccccc2c1=O)c1ccc(Br)cc1	3	-3	1	-6	-2	·	·	·	·
Nc1cc(=O)[nH]c(SCC(=O)Nc2cc(S(=O)(=O)N3CCCCCC3)ccc2Cl)n1	-6	-13	4	-12	-3	·	·	·	·
OC(c1ccccc1)(c1ccccc1)C1CCN(CCCNc2cccc(Br)c2)CC1	-21	-3	-14	·	-2	·	·	·	·
OC(COCC(F)(F)C(F)(F)C(F)(F)C(F)F)Cn1c2ccccc2c2ccccc21 (centres undefined)	-3	34*	2	40	15*	12	5	29*	19*

Screening results as filed in PubChem.
